Sampled rows, rich in hits. Any-hit rate of the full collection: about 12%.
HP1b binding inh: blocks HP1-beta chromodomain binding to methylated histone tails; P83916; AlphaScreen HP1-beta / biotin-H3K9me3 peptide binding; Potency, µM (highest dose often 114 µM), for the others: top-dose activity change, negative = inhibition, usual class: inhibitors; 0.56% of 390,000 active; note: nearly all actives have a fitted effect of over 70% in size
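AlphaScreen: HP1-beta (50 nM) preformed 30 min with biotin-H3(1-18)K9me3 peptide (50 nM) in PBS pH 7.4, 0.01% Tween-20. Compound added for 30 min at RT, then streptavidin donor/nickel chelate acceptor beads (10 ug/mL) for 30 min.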
G9a inh: blocks human histone lysine methyltransferase G9a; Q96KQ7; G9a H3K9 monomethylation, AlphaScreen, 2 h; Potency, µM (doses to about 102 µM), for the others: at the highest dose activity, negative = inhibition, hits mostly inhibitors; 8.8% of 350,000 active; AID 504332; note: % is set by controls: 0 for no effect and ±100 for the full control effect; nearly all actives have a fitted effect of over 75% in size
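Chemiluminescent proximity detection of H3K9 monomethylation, read after 10 min bead incubation in the dark. Reaction: 20 nM G9a, 500 nM biotin-H3K9 peptide, 20 uM SAM cofactor, 2 h, room temperature, following 15 min enzyme-compound preincubation.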
L3MBTL1 block: inhibitors of human L3MBTL1; AlphaScreen L3MBTL1–H3K9me1 peptide binding; Potency, µM (doses to about 57.1 µM), for the others: at the highest dose activity, negative = inhibition, usual class: inhibitors; 0.66% of 230,000 active; AID 485360; note: % is set by controls: 0 for no effect and ±100 for the full control effect; nearly all actives have a fitted effect of over 60% in size
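L3MBTL1 (50 nM) pre-complexed 30 min with biotinylated H3(1-15)K9me1 peptide (75 nM), then compounds added for 30 min at room temperature; AlphaScreen streptavidin donor/nickel chelate acceptor beads (10 ug/mL final) read after 30 min dark incubation.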
JMJD2A Tudor inh: inhibitors of human JMJD2A Tudor domain; AID 504339; O75164; 4.4% of 390,000 active; AlphaScreen JMJD2A-Tudor / H3K4me3 peptide binding; Potency, µM (top dose mostly 114 µM), without a hit: at the top dose activity change, negative = inhibition, actives largely listed as inhibitors; note: % is set by controls: 0 for no effect and ±100 for the full control effect; nearly all actives have a fitted effect of over 50% in size
BAZ2B inh: inhibitors of human BAZ2B bromodomain. Q9UIF8. AlphaScreen BAZ2B-H3K14Ac peptide displacement. Potency, µM (highest dose often 114 µM), for inactives: at the highest dose activity change, negative = inhibition, actives largely listed as inhibitors. 4.4% of 360,000 active; note: % is set by controls: 0 for no effect and ±100 for the full control effect; nearly all actives have a fitted effect of over 60% in size
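AlphaScreen displacement of biotin-H3(5-23)K14Ac peptide (50 nM final) from BAZ2B (50 nM final) in PBS pH 7.4, 0.01% Tween-20; complex preformed 30 min RT, then compounds (top 110 uM) 30 min RT, beads 20 min dark.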
Sfp inh: blocks B. subtilis Sfp PPTase activity; Q9F4F7; Biochemical Sfp PPTase activity, qHTS; Potency, µM, for the others: largest response in the series, negative = inhibition, hits mostly inhibitors; 3.5% of 310,000 active; AID 1490;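 note: the enzyme is Sfp with the accession as filed and its product quenches rhodamine fluorescence; 0% = enzyme reaction without inhibitor and -100% = no enzyme wells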
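Sfp 15 nM + cpd, 15 min RT; start w/ rhodamine-CoA 5 uM, BHQ-2-YbbR 12.5 uM (final); 50 mM Hepes pH 7.6, 10 mM MgCl2, 0.01% NP-40, 0.01% BSA; read 525/598 nm at 0 and 30 min.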
Starred values were filed as active, the others as inactive; ! = a repeat was not active; [ ] = another dose, or the depositor's remark. Calls come from the whole dose curve; as a rule, active = well fitted curve in the direction sought with a large enough effect; inconclusive = small, poorly fitted or top-dose-only effect, or another doubt; inactive = no such curve, though single readings can be large; an effect the other way counts as inactive or inconclusive. Potency is the fitted concentration of half-maximal effect.

`CCOC(=O)c1cc(-c2ccccc2)n(-c2cccc(C(=O)Nc3cccc(SC)c3)c2)c1C` gave HP1b binding inh 18.7%, G9a inh -28.4%[59 µM], JMJD2A Tudor inh -32.4% and BAZ2B inh -22.0%.
For Cc1cc(C)n(-c2nc(C)nc(NCc3ccccc3)n2)n1 the results were HP1b binding inh 43.4%, G9a inh inconclusive, JMJD2A Tudor inh -19.3%, BAZ2B inh -4.6% and Sfp inh 6.2%.
`O=C(Oc1ccccc1C(=O)Nc1ccccc1)c1ccc(Br)c([N+](=O)[O-])c1` gave HP1b binding inh 8.0%, G9a inh -17.2%[59 µM], L3MBTL1 block -9.0%, JMJD2A Tudor inh -35.5%, BAZ2B inh -34.4% and Sfp inh 1.0%.
Screening Cc1cc(/C=C2\C(=O)NN(c3ccccc3)C2=O)c(C)n1-c1ccccc1O returned HP1b binding inh 35.6%, G9a inh 1.5%[59 µM], JMJD2A Tudor inh -6.4%, BAZ2B inh -0.5% and Sfp inh 5.0%.
`COc1ccc2c(=O)c3c(=O)n(Cc4ccco4)c(-c4ccc(C)cc4)nc3oc2c1` gave HP1b binding inh 9.2%, G9a inh inconclusive, JMJD2A Tudor inh 89.1µM*, BAZ2B inh inconclusive and Sfp inh 25.1µM*.
CN(C)c1ccc(NC(N)=S)cc1 was read as HP1b binding inh -1.5%, G9a inh 10µM*, L3MBTL1 block -8.2%, JMJD2A Tudor inh -31.9%, BAZ2B inh inconclusive and Sfp inh -19.6%.
Screening CC(C)C[C@H](NC(=O)[C@H](CCCCN)NC(=O)[C@H](CCCNC(=N)N)NC(=O)[C@H](C)NC(=O)[C@H](CO)NC(=O)[C@H](CCCCN)NC(=O)[C@H](CCCNC(=N)N)NC(=O)[C@H](C)NC(=O)CNC(=O)[C@@H](NC(=O)[C@H](Cc1ccccc1)NC(=O)CNC(=O)CNC(=O)[C@@H](N)Cc1ccccc1)[C@@H](C)O)C(=O)N[C@@H](C)C(=O)N[C@@H](CC(N)=O)C(=O)N[C@@H](CCC(N)=O)C(=O)O returned Sfp inh -4.9%.
Cc1nc(Nc2ccc(S(N)(=O)=O)cc2)sc1-c1ccccc1 was read as HP1b binding inh -18.7%, G9a inh 31.6µM*, JMJD2A Tudor inh inconclusive, BAZ2B inh inconclusive and Sfp inh -1.5%.
CC(C)c1cnc2c(c1SCc1cccc(C(F)(F)F)c1)c(=O)n(C)c(=O)n2C was read as HP1b binding inh 30.0%[57 µM], G9a inh 10.2%[59 µM], JMJD2A Tudor inh -9.7% and BAZ2B inh inconclusive.
Cc1cccc(N2CCN(C(=O)CCC(=O)N3CC(C)Oc4ccc(C)cc43)CC2C)c1 (stereo unspecified) was read as HP1b binding inh -10.3%, G9a inh 44.7µM*, L3MBTL1 block -14.0%, JMJD2A Tudor inh inconclusive, BAZ2B inh inconclusive and Sfp inh -4.6%.
For COc1ccc(OCCC(=O)NCCN2CCOCC2)cc1 the results were HP1b binding inh 24.4%, G9a inh 56.2µM*, L3MBTL1 block 4.5%, JMJD2A Tudor inh -17.9%, BAZ2B inh -12.6% and Sfp inh 12.6%.
`CCOc1ccccc1NC(=O)/C=C/c1ccc(S(=O)(=O)N2CCOCC2)cc1` gave HP1b binding inh 9.3%, G9a inh 50.1µM*, L3MBTL1 block -6.4%, JMJD2A Tudor inh -20.0% and BAZ2B inh -3.6%.
`CCOC(=O)c1cc(NC(=O)c2ccccc2)c(=O)oc1C(F)(F)F` gave HP1b binding inh 33.2%, G9a inh inconclusive, L3MBTL1 block -15.9%, JMJD2A Tudor inh -7.5%, BAZ2B inh -2.9% and Sfp inh -7.8%.
For COC(=O)c1ccc([C@H]2Nc3ccc(S(=O)(=O)Nc4ccc(F)cc4)cc3[C@H]3C=CC[C@H]32)cc1 the results were HP1b binding inh -13.6%, G9a inh 5.62µM*, JMJD2A Tudor inh inconclusive and BAZ2B inh inconclusive.
Screening O=c1c(-c2ccc(Br)cc2)[n+]([O-])c2ccccc2n1OCc1ccccc1 returned HP1b binding inh 27.9%, G9a inh -6.7%, JMJD2A Tudor inh -14.1%, BAZ2B inh -11.7% and Sfp inh 1.9%.
COCCN(C(=O)COC(=O)CNC(=O)c1cccs1)c1c(N)n(Cc2ccccc2)c(=O)[nH]c1=O was read as HP1b binding inh -6.6%, G9a inh 11.2µM*, L3MBTL1 block 9.5%, JMJD2A Tudor inh -10.3% and BAZ2B inh -1.3%.
COc1ccc(CC(=O)Nc2cccc(C(C)=O)c2)cc1S(=O)(=O)N1CCOCC1 was read as HP1b binding inh 28.0%, G9a inh 17.8%[12.7 µM], L3MBTL1 block 1.6%, JMJD2A Tudor inh -8.4% and BAZ2B inh 7.1%.
Screening C#CCOCCOCCOCCNc1nc(N2CCN(C(=O)[C@H]([C@@H](C)O)n3cc(CCCCN)nn3)CC2)nc(N2CCN(C(=O)[C@H]([C@@H](C)CC)n3cc(CCCCN)nn3)CC2)n1 returned HP1b binding inh 39.0%, G9a inh 0.5%[2.33 µM], L3MBTL1 block 6.4%, JMJD2A Tudor inh -14.1% and BAZ2B inh -31.1%.
O=C(Cn1ccn(-c2ccc(F)c(F)c2)c(=O)c1=O)NCc1ccccc1 was read as HP1b binding inh 22.8%, G9a inh -1.1%[59 µM], JMJD2A Tudor inh -10.9% and BAZ2B inh -1.6%.
`O=C(NC1(C(F)(F)F)Oc2ccccc2O1)N1CCCC1` gave HP1b binding inh 48.3%, G9a inh 6.31µM*, L3MBTL1 block 5.7%, JMJD2A Tudor inh inconclusive, BAZ2B inh -5.9% and Sfp inh -2.6%.
COCCCNCCC(CCC(C)C)c1ccc2c(c1)OCO2 (stereo unspecified) was read as HP1b binding inh inconclusive, G9a inh inconclusive, L3MBTL1 block -7.0%, JMJD2A Tudor inh 20µM*, BAZ2B inh inconclusive and Sfp inh -15.3%.
Screening COc1ccc(OC)c(NC(=O)CN(C)S(=O)(=O)c2ccc3[nH]c4c(c3c2)CCCC4)c1 returned HP1b binding inh inconclusive, G9a inh 12.6µM*, JMJD2A Tudor inh inconclusive and BAZ2B inh inconclusive.
COc1ccc(NC(=O)c2cc(-c3ccc(C)o3)nc3ccccc23)cc1OC was read as HP1b binding inh -14.4%, G9a inh inconclusive, L3MBTL1 block inconclusive, JMJD2A Tudor inh 56.2µM*, BAZ2B inh -30.7% and Sfp inh 22.4µM*.
COc1ccc2c(c1)Cc1sc(NC(=O)c3ccccc3)nc1-2 was read as HP1b binding inh 25.4%, G9a inh inconclusive, JMJD2A Tudor inh -7.6%, BAZ2B inh -4.7% and Sfp inh 50.1µM*.
`COc1ccc(C)c2sc(NC(=O)c3ccc(S(=O)(=O)N(C)C)cc3)nc12` gave HP1b binding inh 31.5%[57 µM], G9a inh 6.5%[59 µM], JMJD2A Tudor inh -0.6% and BAZ2B inh 6.6%.
For CN1CCN(C(=O)Cn2c(-c3cccs3)cc3ccccc32)CC1 the results were HP1b binding inh 15.6%, G9a inh -5.3%[59 µM], JMJD2A Tudor inh -14.2% and BAZ2B inh -3.7%.
COc1ccccc1C1C([N+](=O)[O-])=CC([N+](=O)[O-])=CN1C (stereo unspecified) was read as HP1b binding inh 46.7%, G9a inh inconclusive, L3MBTL1 block -2.3%, JMJD2A Tudor inh 7.7%, BAZ2B inh 6.1% and Sfp inh -24.3%.
`CCOC(=O)c1c(S(=O)(=O)N2CCC(C(=O)NCc3cccc(C)c3)CC2)c(C)n(C)c1C` gave HP1b binding inh -1.6%, G9a inh 10.5%[59 µM], JMJD2A Tudor inh -26.7% and BAZ2B inh -14.7%.
For CCOc1ccc(/C=C2\SC(N3CCCCC3)=NC2=O)cc1 the results were HP1b binding inh 17.6%, G9a inh 18.0%, JMJD2A Tudor inh -10.6%, BAZ2B inh 6.3% and Sfp inh -3.9%.

High-throughput results from PubChem BioAssay.
